Only a selection was taken, and hits are over-represented in it overall.
LmPK inh: qHTS Assay for Inhibitors of Leishmania Mexicana Pyruvate Kinase (LmPK) | purified LmPK, Kinase-Glo ATP luminescence, 1 h | Potency, µM (series often up to 57.5 µM), inactives show top-dose activity change, negative = inhibition, most hits filed as inhibitors | actives 0.37% (n = 290,000); further: potency means the concentration at half of the fitted maximal effect; on the % scale 0 is the no-effect control and ±100 the full control effect
Target sequence (Q27686 whole entry, looked up): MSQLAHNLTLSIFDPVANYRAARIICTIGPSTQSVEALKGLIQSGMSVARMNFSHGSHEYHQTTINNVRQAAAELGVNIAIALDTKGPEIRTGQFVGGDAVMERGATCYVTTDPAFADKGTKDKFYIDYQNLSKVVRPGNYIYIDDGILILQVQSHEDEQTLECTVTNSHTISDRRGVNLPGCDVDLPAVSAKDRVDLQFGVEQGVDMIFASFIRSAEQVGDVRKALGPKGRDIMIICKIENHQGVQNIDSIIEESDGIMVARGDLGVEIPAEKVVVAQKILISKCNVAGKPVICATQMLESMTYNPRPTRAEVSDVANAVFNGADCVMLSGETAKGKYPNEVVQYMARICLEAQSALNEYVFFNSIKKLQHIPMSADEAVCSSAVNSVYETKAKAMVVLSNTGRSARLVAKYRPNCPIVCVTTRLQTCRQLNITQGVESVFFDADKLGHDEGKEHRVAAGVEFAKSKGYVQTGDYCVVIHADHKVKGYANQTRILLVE
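Kinase-Glo luminescence read after 1 h RT reaction of 0.1 nM LmPK with 0.5 mM PEP and 0.1 mM ADP. Activity scaled between uninhibited and enzyme-free controls.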
TbPYK inhibitor: qHTS of Trypanosoma Brucei Inhibitors | AID 624173, 2012 | TbPYK enzyme, Kinase-Glo Plus ATP luminescence, 45 min | actives 0.12% (n = 410,000) | Potency, µM (series often up to 76.8 µM), without a hit: at the highest dose activity, negative = inhibition, usual class: inhibitors | pyruvate kinase (Trypanosoma brucei), Q57TT1; further: potency means the concentration at half of the fitted maximal effect; on the % scale 0 is the no-effect control and ±100 the full control effect; nearly all actives have a fitted effect of over 50% in size
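T. brucei PYK with substrate was exposed to pin-transferred compounds across a concentration series, then started with 130 uM ADP (final). After 45 min at room temperature, Kinase-Glo Plus luminescence was read, normalized and curve-fitted.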
Cycloheximide cs: Cycloheximide Counterscreen for Small Molecule Inhibitors of Shiga Toxin; cell reporter, cycloheximide protein synthesis inhibition counterscreen; max response, %; actives 12% (n = 300,000); in the data active means max response mostly above about 13%, no sharp cut-off; inactive means mostly below about 14%; further: read at 38.3 µM for the half of the compounds with a filed dose; 0% is about no effect
Shiga inhibitor: A qHTS for Small Molecule Inhibitors of Shiga Toxin; Vero cells, Shiga toxin protein synthesis inhibition reporter; inhibition, % at 38.7 µM; actives 9.2% (n = 290,000); in the data active means inhibition mostly above about 28%, no sharp cut-off; inactive means mostly below about 43%; further: 0% is about no effect
RE007 growth inh: qHTS Assay for Inhibitors of the HIV-1 protein Vpr; S. pombe RE007 Vpr strain, BacTiter-Glo ATP luminescence, 24 h; Potency, µM (highest dose often 92.2 µM), for the others: at the highest dose activity change, negative = less growth, usual class: inhibitors; actives 0.21% (n = 360,000); AID 651644, 2012; active means well fitted falling curve with a large enough effect; inconclusive means small, poorly fitted or top-dose-only effect; inactive means no such curve, though single readings can be large or run the other way; further: potency means the concentration at half of the fitted maximal effect; on the % scale 0 is the no-effect control and ±100 the full control effect; nearly all actives have a fitted effect of over 50% in size
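Fission yeast RE007 carrying one integrated HIV-1 vpr copy, seeded at OD 0.01 in PMG+AL medium with 23 nL pinned compound. Grown 24 h at 30 degrees; viability read by BacTiter-Glo luminescence after 5 min.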
Giardia FBPA inh-1: qHTS Assay for Inhibitors of Fructose-1,6-bisphosphate Aldolase from Giardia Lamblia | Potency, µM (top dose mostly 59.6 µM), for inactives: at the top dose activity, negative = inhibition, usual class: inhibitors | A8B2U2 | purified Giardia FBPA | actives 0.71% (n = 290,000); further: potency means the concentration at half of the fitted maximal effect; on the % scale 0 is the no-effect control and ±100 the full control effect; nearly all actives have a fitted effect of over 55% in size
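40 nM FBPA preincubated 10 min at RT with compound (up to 57.5 uM final), then substrate plus GAPDH/TPI/NAD/arsenate coupling and diaphorase/resazurin added. Fluorescence read after 20 min at RT, 525/598 nm.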
Giardia growth: qHTS Assay for Inhibitors of Fructose-1,6-bisphosphate Aldolase from Giardia Lamblia: Giardia lamblia growth inhibition; actives 5% (n = 1,500); Giardia lamblia trophozoite growth inhibition; Potency, µM (highest dose often 57.5 µM), without a hit: top-dose activity change, negative = inhibition, most hits filed as inhibitors; shares compounds with Giardia FBPA inh-1; AID 2785, 2010;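 further: potency means the concentration at half of the fitted maximal effect; trophozoites exposed to compound for 48 h at 37 °C; on the % scale 0 is the no-effect control and ±100 the full control effect; nearly all actives have a fitted effect of over 70% in size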
Mammalian tox: qHTS Assay for Inhibitors of Fructose-1,6-bisphosphate Aldolase from Giardia Lamblia: Mammalian cellular toxicity. shares compounds with Giardia FBPA inh-1. mammalian cell viability counter-screen, qHTS. Potency, µM (top dose mostly 57.5 µM), for inactives: at the highest dose viability change, negative = toxicity, most hits filed as inhibitors. actives 4% (n = 1,500). AID 2786, 2010;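 further: Chinese hamster ovary cells used as mammalian cytotoxicity surrogate; viability measured as cellular ATP by luminescence; potency means the concentration at half of the fitted maximal effect; compound exposure lasted 48 h before reading; on the % scale 0 is the no-effect control and ±100 the full control effect; nearly all actives have a fitted effect of over 60% in size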
Giardia FBPA inh-2: qHTS Assay for Inhibitors of Fructose-1,6-bisphosphate Aldolase from Giardia Lamblia: Primary screen confirmation; purified Giardia aldolase enzyme activity, qHTS; shares compounds with Giardia FBPA inh-1; actives 5% (n = 1,500); Potency, µM (titrated, usually from 57.5 µM), for the others: top-dose activity change, negative = inhibition, most hits filed as inhibitors; further: potency means the concentration at half of the fitted maximal effect; on the % scale 0 is the no-effect control and ±100 the full control effect; nearly all actives have a fitted effect of over 45% in size
Rabbit FBPA inh: qHTS Assay for Inhibitors of Fructose-1,6-bisphosphate Aldolase from Giardia Lamblia: Rabbit FBPA Selectivity; shares compounds with Giardia FBPA inh-1; AID 2794, 2010; Rabbit muscle FBPA enzyme inhibition, selectivity counter-screen; Potency, µM (highest dose often 57.5 µM), without a hit: at the highest dose activity, negative = inhibition, most hits filed as inhibitors; actives 4% (n = 1,500); further: potency means the concentration at half of the fitted maximal effect; on the % scale 0 is the no-effect control and ±100 the full control effect; nearly all actives have a fitted effect of over 60% in size
Target sequence (P00883 whole entry, looked up): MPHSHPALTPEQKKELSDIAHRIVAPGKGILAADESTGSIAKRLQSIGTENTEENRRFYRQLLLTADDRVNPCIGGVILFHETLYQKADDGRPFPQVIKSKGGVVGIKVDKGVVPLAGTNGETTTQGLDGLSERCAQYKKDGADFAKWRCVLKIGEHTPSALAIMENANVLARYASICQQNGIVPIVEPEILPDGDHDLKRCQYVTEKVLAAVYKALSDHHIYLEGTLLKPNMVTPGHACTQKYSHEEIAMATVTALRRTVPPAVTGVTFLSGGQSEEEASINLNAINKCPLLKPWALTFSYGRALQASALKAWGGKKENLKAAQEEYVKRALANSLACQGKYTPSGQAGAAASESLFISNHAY
GAPDH counter: qHTS Assay for Inhibitors of Fructose-1,6-bisphosphate Aldolase from Giardia Lamblia: Coupling assay counterscreen confirmation; GAPDH coupling enzyme counterscreen, biochemical, qHTS; Potency, µM (series often up to 57.5 µM), without a hit: at the top dose activity change, negative = inhibition, actives largely listed as inhibitors; shares compounds with Giardia FBPA inh-1; actives 6% (n = 1,500); further: potency means the concentration at half of the fitted maximal effect; on the % scale 0 is the no-effect control and ±100 the full control effect; nearly all actives have a fitted effect of over 55% in size
The depositor's hits bear a star; ? = inconclusive; / = not tested or not shown; [ ] = another dose, or the depositor's remark. Unless noted, the call rests on the fitted dose curve; in most records, active means well fitted curve in the direction sought with a large enough effect; inconclusive means small, poorly fitted or top-dose-only effect, or another doubt; inactive means no such curve, though single readings can be large; an effect the other way counts as inactive or inconclusive.

SMILES	LmPK inh	TbPYK inhibitor	Cycloheximide cs	Shiga inhibitor	RE007 growth inh	Giardia FBPA inh-1	Giardia growth	Mammalian tox	Giardia FBPA inh-2	Rabbit FBPA inh	GAPDH counter
COc1ccc(/C=C2/C(=O)N(CC3CCCO3)C(=S)N2C)c(OC)c1 (stereo not given)	2.5%	-2.9%	-2.8	1.2	4.1%	-3.3%	/	/	/	/	/
NC(=S)NNc1cccc(Cl)c1	4.3%	-3.2%	-4.6	-8.9	?	12.6µM*	48.0%	8.0%	-16.2%	-5.1%	-6.7%
CNc1n[nH]c(=S)s1	2.3%	?	6.4	22.5	-0.1%	17.7µM*	-16.9%	1.1%	-1.0%	-4.4%	12.4%
S=c1nc[nH]c2c1ncn2C1CCCC1	-0.6%	?	-2.3	18.2	3.3%	3.97µM*	7.6%[38.3 µM]	-2.9%	-3.2%	-11.4%	-4.7%
COc1ccc(S(=O)(=O)N(CCO)c2ccccc2CN(C)CC=Cc2ccc(Cl)cc2)cc1	/	/	3.8	-3.7	/	-8.7%	/	/	/	/	/
COCc1cc(C)n(CC(=O)Nc2ccc(NC(C)=O)cc2)c(=O)c1C#N	/	-1.3%	/	/	/	/	/	/	/	/	/
COc1ccc(CCN(C)C(=O)c2ccc(COc3ccccc3)o2)cc1OC	-5.6%	9.3%	2.6	-12.1	6.9%	/	/	/	/	/	/
Cc1ccc(OCCNC(=O)c2ccccc2OCc2c(C)noc2C)cc1	/	0.0%	/	/	4.7%	/	/	/	/	/	/
Cc1cc(C(=O)NCc2cccs2)no1	1.5%	-1.5%	-3.2	-10.8	3.1%	0.0%	/	/	/	/	/
Cc1ccc(NC(=O)c2ccc3c(O)c(S(=O)(=O)c4ccccc4)c(=O)[nH]c3c2)cc1Cl	/	-2.3%	/	/	/	/	/	/	/	/	/
COc1ccc(CCNC(=O)c2sc3nc4n(c(=O)c3c2C)CCCC4)cc1OC	/	-4.4%	/	/	/	/	/	/	/	/	/
CC1CCN(C(=O)c2ccc(NC(=O)c3nsc4ccccc34)cc2)CC1	/	-3.2%	/	/	/	/	/	/	/	/	/
O=C(NC(=S)NNC(=O)c1ccccc1O)c1ccccc1	1.8%	-4.7%	29.1	55.4*	-0.6%	?	?	-21.3%	0.3%	2.2%	-17.1%
Cn1cc(Br)c(C(=O)Nc2ccc3c(C(F)(F)F)cc(=O)oc3c2)n1	-9.9%	-6.9%	0.6	10.5	-5.4%	/	/	/	/	/	/
O=C(Cc1ccccc1)NNC(=S)NC(=O)c1cccnc1	4.1%	?	-1.7	-6.7	-5.4%	7.06µM*	-22.1%	-2.8%	14.8%	9.0%	11.5%
c1ccc(Nc2ccc3ccccc3c2)cc1	/	-1.7%	/	/	?	/	/	/	/	/	/
C1=CCC(CN2CCN(C3CCCCCC3)CC2)CC1 (stereo not given)	-9.4%	25.6%	-2.1	-3.6	3.5%	14.1µM*	-10.2%	5.5%	1.3%	-1.7%	-0.3%
O=C(NC1CCCCC1)c1cccnc1C(=O)O	0.8%	12.7%	3.7	6.7	-2.9%	5.61µM*	10.3%	6.0%	6.2%	10.5%	13.1%
Cn1cccc1C(=O)C(=O)Nc1cccc(Cl)c1Cl	-25.2%	-6.9%	11.7	10.1	-24.1%	4.4%	/	/	/	/	/
OCC1CCCC(n2cnc3c(=S)nc[nH]c32)O1 (stereo not given)	6.0%	-13.4%	-0.6	-2.6	5.7%	3.97µM*	7.9%[38.3 µM]	16.9%	-2.8%	-0.9%	?
C=CCSC1=N/C(=C\C=C\c2ccco2)C(=O)S1	10.1%	-5.2%	7.7	0.6	-6.0%	6.29µM*	15.8%	14.2%	-9.8%	11.2%	0.6%
C/C(=N\NC(=O)c1ccc(NS(=O)(=O)c2cccs2)cc1)c1cccs1	2.9%	-0.6%	16.7	15.5	21.8%	2.5%	/	/	/	/	/
CC(C)=CCC/C(C)=C/CC/C(C)=C/CCC(=O)OC/C=C(\C)CCC=C(C)C	/	3.0%	/	/	/	/	/	/	/	/	/
Cc1ccc(S(=O)(=O)N2CCN(CCc3ccccc3)CC2)c(C)c1	-14.6%	0.7%	-2.0	3.9	5.3%	20µM*	-3.0%	7.7%	4.7%	19.3%	6.3%
Cc1no[n+]([O-])c1COc1cccc(/C=N/Nc2nncn2N)c1	-0.2%	-4.9%	10.0	21.5	8.2%	14.1µM*	38.9%	7.7%	17.8µM*	?	20µM*
Cc1cc(/C=C\c2ccc3cc(N(C)C)ccc3[n+]2C)c(C)n1-c1ccccc1	/	-8.5%	/	/	-19.9%	?	/	/	/	/	/
Cc1ccc(C(=O)CSc2ncn[nH]2)cc1	2.2%	-20.5%	19.5*	52.5	-13.5%	28.2µM*	5.6%[10.4 µM]	-6.8%	-0.6%	2.1%	-0.1%
Cc1cccc(NNC(N)=S)c1	-1.1%	-1.6%	-1.3	6.8	?	19.9µM*	10.9%	11.3%	0.1%	-0.3%	10.0%
Cc1ccccc1OC(=O)CSc1nnc(-c2cccs2)o1	/	4.2%	/	/	/	/	/	/	/	/	/
Oc1ccc(/C=N/Nc2ccnc3cc(Cl)ccc23)c(O)c1O	-10.6%	?	-7.0	23.6	-15.4%	14.1µM*	-19.3%	-0.1%	?	?	?

Source: PubChem
